Among the data in PubChem BioAssay (NCI) are growth values, retold here.

The panel holds about 83,000 compounds, 20% with a hit somewhere; the sample as a whole holds those more often.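 Negative percent growth values reflect cell death: -40 means 40% of the cells present at the start died, and -100 means all died.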 Values without a mark were called inactive. Calls of active or inactive are those of the source.

The subject of the experiment is PC-3 prostate. Nature of the experiment: NCI-60 one-dose screen, 48 h (100 = growth as untreated, 0 = no growth, -100 = all killed). To be noted: 10 µM unless noted. On the procedure: Growth inhibition of the PC-3 human tumor cell line is measured as a screen for anti-cancer activity. Cells are grown in 96 well plates and exposed to the test compound for 48 hours. Compounds are tested at a single concentration, which is 10^-5 M for most compounds. The reported endpoint is percent growth (GI% or GIPRCNT), where numbers from 0 - 100% represent growth inhibition, and numbers from -100% - 0 represent cell death. For example, a value of 40 represents 60% growth inhibition. A value of 0 means no net growth occurred over the course of the experiment. A value of -40 indicates 40% of cells at the beginning of the experiment died by the end of the experiment. A value of -100 means all cells are dead at the end of the experiment.
NCI-60 Human Tumor Cell Lines Screen was performed using the standard one-dose NCI protocol, which is described in more detail at https://dtp.cancer.gov/discovery_development/nci-60/default.htm.
Compounds with GIPRCNT values below 10 were considered active. Activity score was based on GIPRCNT using the following formula: […]
Score is 0 for GIPRCNT values of 100 or above, 50 for GIPRCNT values of 0, and 100 for GIPRCNT values of -100.
`COc1ccc(C(=O)c2cc(C(=O)/C=C/c3c(Cl)cccc3Cl)c3cc(C)ccn23)cc1`: the growth is 91.3%.
For the compound `Clc1ccc2oc3c(NCCCN4CCOCC4)c4ccccc4nc3c2c1`, the growth was 40.7%.
For `CC1=C(C)C(=O)C(Nc2cccc(C(F)(F)F)c2)=C(Cl)C1=O` the value was 64.4%.
For `C=CCSc1ccc2c(c1)C(N1CCNCC1)=Nc1ccccc1O2` the value was 66.9% [8.25 µM]; for `CCN1C(=S)N(CC)C2C1NN=C1SC(c3ccccc3)=CC(=O)N12` (stereo not given), 99.2%.
As to `CC(=O)Oc1ccccc1C(=O)Nc1ccc(C(=O)/C=C/c2cccs2)cc1`, the growth is 103%.
In the case of `N#Cc1nc(-c2ccccc2)oc1N1CC[C@@H](CO)C1`, the growth is 92.2%.
In the case of `CN(C)CCCOc1c2ccccc2nc2c1oc1ccc(Cl)cc12` it was 5.23% (active); in that of `N/C(=N\c1nc2c(Cl)cc(Cl)cc2s1)C(Cl)(Cl)Cl`, 37.5%; in that of `Cc1[nH]nc2ncc(C#Cc3cncc(C(=O)Nc4ccc(CN5CCN(C)CC5)c(C(F)(F)F)c4)c3)cc12`, 48.8%.
In the case of `COC(=O)c1ccc(NC(=S)N2CCc3ccc([N+](=O)[O-])cc3C2)cc1O` it was 98.7%; in that of `CCN(CC)c1ccc(C=O)c(OCc2cn(CC(=O)Nc3ccc(Cl)cc3)nn2)c1`, 56.2%; in that of `C#Cc1nc(C2=C(C)C(=O)/C(=N/OC(C)=O)C2)cs1`, 94.3%.
For `C=C1CC[C@H]2[C@@](C)(CCC3OC(c4ccc(OCc5cn(C6CC(OC(C)=O)C(OC(C)=O)C(COC(C)=O)O6)nn5)cc4)OC[C@]32C)[C@@H]1/C=C/C1=CCOC1=O` (stereo not given in full) the value was 62%; for `CS(=O)(=O)c1ccc(-c2nc3ccccn3c2C=Nc2ccc(Cl)cc2)cc1`, 57.8%; for `CSCCC(C(=O)O)N1C(=O)/C(=C/c2ccc(O)c(O)c2)SC1=S` (stereo not given), 99.2%.
For the compound `O=C(c1ccc(O)cc1)C1[C@H](c2ccc(Cl)cc2)[C@@H](c2ccccc2)NC12C(=O)Nc1ccc(Cl)cc12` (stereo not given in full), the growth was 24.6%.
For `Clc1ccc2c(NCCCn3ccnc3)c3oc4ccc(Cl)cc4c3nc2c1` the value was 73.8%.
In the case of `Cc1cccc2sc(/N=C(\N)C(Cl)(Cl)Cl)nc12` it was 103%.
For `CCOC(=O)c1c(Nc2ccccc2)nn2c(N)c(C#N)c(-c3ccc(F)cc3)nc12` the value was 80.3%; for `CC(C)NC(=O)c1cc(-c2ccc(NC(=O)Nc3ccc(N4CCOCC4)c(C(F)(F)F)c3)cc2)nc2cccnc12`, 44.5%; for `CCOC(=O)c1sc(N)c(C(=O)OCC)c1C`, 54.4%.
On to `C[C@@H]1CN(c2ccc3ncc(C#Cc4cncc(C(=O)Nc5ccc(CN6CCN(C)CC6)c(C(F)(F)F)c5)c4)n3n2)C[C@H](C)O1`, for which the growth was 0.777% (active).
For `CC(C)(O)c1cncc(-c2ccc3ncnc(N4CCc5cc(F)c(Cl)cc54)c3c2)c1`, the growth was 18.7%.
In the case of `CNC(=O)c1cc(-c2ccc(NC(=O)Nc3ccc(N4CCOCC4)c(C(F)(F)F)c3)cc2)nc2cccnc12`, the growth was 52.1%.
In the case of `O=C1c2c(c3c4cc(Br)ccc4[nH]c3c3ccc4ccccc4c23)C(=O)N1CCO` it was 83.3%; in that of `COc1ccccc1C(=O)CSc1nc(Nc2ccc(S(N)(=O)=O)cc2)c2ccccc2n1`, 92.6%; in that of `CCN1C(=S)N(c2ccccc2)C2NC(=O)N(/N=C/C=C/c3ccccc3OC)C21` (stereo not given), 90.3%.
For `CCCCCCNC(=O)Oc1ccc(/C(=C(/C)c2ccccc2)c2ccc(OCCN3CCCCCC3)cc2)cc1` the value was 38.7%.
For `O=C(CSc1nnc(-c2ccc3nc(-c4ccc(Cl)cc4)[nH]c3c2)o1)Nc1ccc(C(=O)/C=C/c2ccc(Cl)cc2)cc1` the value was 87.7%; for `CN(C)S(=O)(=O)c1oc(-c2ccccc2)nc1C#N`, 88.7%; for `Cc1c(Nc2nnc(SCC(=O)Nc3sc4c(c3C#N)CCCC4)s2)c(=O)n(-c2ccccc2)n1C`, 101%.
As to `C#Cc1nc(C2=C(C)/C(=N/OCc3ccccc3)CC2)cs1`, the growth is 82.3%.
In the case of `Cn1cc(-c2cc(N)n3nc(-c4cn(C)c5ccc(F)cc45)cc3n2)c2cc(F)ccc21` it was 63.4%.
In the case of `N=C1CC(=O)NN1C(=O)CSc1nc2sc3c(c2c(=O)n1-c1ccc(Cl)cc1)CCCC3`, the growth is 95.6%.
For `O=C1Nc2cc(Cl)ccc2/C1=C\c1ccc(OCc2ccc(Br)cc2F)cc1` the value was -57.1% (active); for `OC1CCN(CCCOc2c3ccccc3nc3c2oc2ccccc23)CC1`, -1.48% (active); for `COc1ccc(-c2csc(N/N=C/c3c(-c4ccc(S(C)(=O)=O)cc4)nc4ccccn34)n2)cc1`, 105%.
Take `COc1cc(/C=C/C(=O)c2ccc(C(F)(F)F)cc2)ccc1Oc1nc(NCCO)nc(N2CCOCC2)n1`: the growth is 87.2%.
In the case of `OC1CCc2c(-c3ccc4ncnc(N5CCc6cc(F)c(Cl)cc65)c4c3)cncc21` (stereo not given) it was 41.3%.
